± gives the standard deviation of the averaged measurements. Over roughly 33,000 sequences, “E-score (dimensionless, -0.5 to 0.5)” has its median near -0.049; the highest 2% begin near 0.37. The sample as a whole holds a higher share of the highest values than the screen did.

The test system of this test is T1, PmTbr T-box DNA-binding domain (GST fusion).
T1 sequence: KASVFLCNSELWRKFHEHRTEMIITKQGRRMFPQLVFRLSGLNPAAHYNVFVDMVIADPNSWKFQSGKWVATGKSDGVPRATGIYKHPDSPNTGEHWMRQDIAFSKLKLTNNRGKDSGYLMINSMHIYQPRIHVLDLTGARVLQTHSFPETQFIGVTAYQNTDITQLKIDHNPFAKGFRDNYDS
Put plainly: PBM E-score of 8-mer (E-score (dimensionless, -0.5 to 0.5)); Tbr is Tbrain of the sea star Patiria miniata (Pm) or the sea urchin Strongylocentrotus purpuratus (Sp); higher = stronger binding preference. Conditions: the construct has about 5 more residues each side. The procedure: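 Universal protein-binding microarray (Agilent AMADID 016060, 60-bp probes with a 35-bp variable region) incubated with 200 nM GST-fused Patiria miniata Tbr T-box DNA-binding domain (residues 272-466) in PBS pH 7.5. Scored for every ungapped 8-mer (given with its reverse complement) by the Universal PBM Analysis Suite as E-score (modified Wilcoxon-Mann-Whitney enrichment, range -0.5 to 0.5; >0.45 counts as bound) and Z-score of median probe intensity. Two replicate arrays (datasets 1 and 2).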
Consider ATTCACAC, for which the “PBM E-score of 8-mer” value is 0.4763 ± 0.0034. Regarding ATACTTGG, the “PBM E-score of 8-mer” value was -0.174 ± 0.046.

With ACAACACT, the “PBM E-score of 8-mer” value stood at 0.37 ± 0.016. Under AACACCAA stands 0.393 ± 0.011; under AACTCTCG, -0.128 ± 0.018. Under CCTAGAGG stands -0.0482 ± 0.018; under TAGTGAAA, 0.144 ± 0.048. In the case of ATGTTACA it was 0.0933 ± 0.047; in that of GTAGCCCA, -0.311 ± 0.012; in that of ACGCACCA, 0.0123 ± 0.072. ACATCACT: the “PBM E-score of 8-mer” value was found to be 0.0297 ± 0.063. For AGGCCCTC, the “PBM E-score of 8-mer” value was found to be -0.448 ± 0.0054. Take CCTAGGGA: the “PBM E-score of 8-mer” value was -0.233 ± 0.015.

Consider CAGTTTAA, for which the “PBM E-score of 8-mer” value came out at -0.0321 ± 0.037. Under AAGAATCG stands -0.0615 ± 0.066.

For the sequence GGTCACAA, the “PBM E-score of 8-mer” value was 0.212 ± 0.048. Under CAGGTAGC stands -0.062 ± 0.011; under CAATCTAC, -0.0883 ± 0.0018. In the case of AGCGAACG it was 0.0481 ± 0.02. In the case of TCACAACA, the “PBM E-score of 8-mer” value came to 0.384 ± 0.00069.

For AACCTCGC, the “PBM E-score of 8-mer” value came to 0.196 ± 0.035. Under CGGCAAAA stands -0.0622 ± 0.057; under AGTAGGTA, -0.0493 ± 0.079; under CACTTCGG, 0.363 ± 0.015. Under GCATCTGA stands -0.0824 ± 0.1; under ATAGCACG, 0.358 ± 0.017. Under TCCCCAGA stands -0.207 ± 0.12. GATTCAGA: the “PBM E-score of 8-mer” value was determined as -0.206 ± 0.0085. In the case of ACCGACAA it was -0.0367 ± 0.05; in that of ATGGTGAC, 0.262 ± 0.049.

Turning to GGTGTCAA, the “PBM E-score of 8-mer” value worked out at 0.474 ± 0.0055.

Regarding TGACACCA, the “PBM E-score of 8-mer” value was 0.427 ± 0.02. In the case of AAAGACTC it was -0.156 ± 0.018. As to TCTGTCAA, the “PBM E-score of 8-mer” value was 0.152 ± 0.039. As for CACACATC, the “PBM E-score of 8-mer” value came out at 0.381 ± 0.035. For GACCACCA, the “PBM E-score of 8-mer” value is -0.142 ± 0.031. Under AATGTCGG stands -0.0392 ± 0.026; under AAGTGGCG, 0.3473 ± 0.0029; under AGTCACAT, 0.11 ± 0.058. For CAGGGATA, the “PBM E-score of 8-mer” value was found to be -0.326 ± 0.061. In the case of ACACCTCT it was 0.48594 ± 0.00022. For GTCAGTGA, the “PBM E-score of 8-mer” value worked out at 0.122 ± 0.036. In the case of GATTTGGC it was 0.249 ± 0.01.

ACAAGTCT: the “PBM E-score of 8-mer” value is 0.103 ± 0.044. Under AAAGGTGG stands 0.234 ± 0.084.

Consider ACGGGCAA, for which the “PBM E-score of 8-mer” value amounted to -0.133 ± 0.057. In the case of CGAAATCG it was 0.231 ± 0.046; in that of GCCACCTA, 0.336 ± 0.033; in that of GTTAGGCA, -0.0852 ± 0.013. Under CTTGACAC stands 0.43 ± 0.023; under GTGAAACA, 0.188 ± 0.036; under ACTAACAG, 0.216 ± 0.045. Under CCACCACA stands 0.117 ± 0.02; under AGGTGACG, 0.4629 ± 0.0014. Take GAACGACA: the “PBM E-score of 8-mer” value was 0.106 ± 0.025.

Consider CTACCAGA, for which the “PBM E-score of 8-mer” value was found to be -0.1381 ± 0.0011. Under CATCGCAA stands 0.0368 ± 0.039; under AGTGTTAG, 0.407 ± 0.014; under CATTCAGG, 0.0358 ± 0.077.

For the sequence TGTGCCAA, the “PBM E-score of 8-mer” value turned out to be 0.351 ± 0.013. With GCTGTCAC, the “PBM E-score of 8-mer” value was 0.3624 ± 0.0017. Regarding AGACACAT, the “PBM E-score of 8-mer” value is 0.184 ± 0.0023. With ACAACTGA, the “PBM E-score of 8-mer” value was determined as 0.172 ± 0.019. Regarding ATCGAAAC, the “PBM E-score of 8-mer” value turned out to be -0.0958 ± 0.024. In the case of GCATCAAC it was 0.0651 ± 0.026; in that of CACACCAA, 0.3718 ± 0.0018; in that of CCCACACC, 0.43 ± 0.019. Take CCCTTAAG: the “PBM E-score of 8-mer” value came out at -0.00471 ± 0.02. In the case of GGTGTAAA it was 0.418 ± 0.0026. Take AACACCAT: the “PBM E-score of 8-mer” value stood at 0.3887 ± 0.0029. In the case of GAGGTGAC it was 0.4496 ± 0.0027; in that of AAGTGTCG, 0.44424 ± 0.0003; in that of CTCACCTA, 0.4081 ± 0.0035. Under CGTGCGAC stands 0.277 ± 0.018; under CCGACACG, 0.261 ± 0.013; under AATTCATA, -0.105 ± 0.05. Under ACAAGGTC stands 0.1572 ± 0.00086; under CAGTGACA, 0.338 ± 0.0041. As for GAGCGCGA, the “PBM E-score of 8-mer” value was found to be 0.291 ± 0.019.

AAACACCG: the “PBM E-score of 8-mer” value stood at 0.143 ± 0.013. Consider CCGGTGTA, for which the “PBM E-score of 8-mer” value was found to be 0.0868 ± 0.027. Under CACCTACG stands 0.412 ± 0.0089; under CAAGTGGC, 0.268 ± 0.028.

For the sequence AGTCGACA, the “PBM E-score of 8-mer” value was 0.253 ± 0.013. Under CACCTCTC stands 0.419 ± 0.023; under TCCTTAGA, -0.289 ± 0.043.

Source of the values: the supplement of paper PMC4166925.
